From ChEMBL document CHEMBL4296182, “CO-ADD screening of NIH NCI Diversity Set V”
For part of these data: Potency and affinity values are given separately.

Tests used:
[1] = tested on: Staphylococcus aureus; experiment: Antibacterial activity against Staphylococcus aureus MRSA ATCC 43300 (CO-ADD:GP_020); MIC in CAMBH media using NBS plates, by Resazurin F(560/590); format: functional; details: Concentration 20 uM, ASSAY_TEST Inhibition of Bacterial Growth, detection method Resazurin, Fluorescence (ex560/em590), MEDIA CAMHB, plate type 384well, CORNING #3640, time 18 hr
[2] = tested on: Acinetobacter baumannii; experiment: Antibacterial activity against Acinetobacter baumannii ATCC 19606 (CO-ADD:GN_034); MIC in CAMBH media using NBS plates, by Resazurin F(560/590); format: functional; details: Concentration 20 uM, ASSAY_TEST Inhibition of Bacterial Growth, detection method Resazurin, Fluorescence (ex560/em590), MEDIA CAMHB, plate type 384well, CORNING #3640, time 18 hr
[3] = tested on: Escherichia coli; experiment: Antibacterial activity against Escherichia coli ATCC 25922 (CO-ADD:GN_001); MIC in CAMBH media using NBS plates, by Resazurin F(560/590); format: functional; details: Concentration 20 uM, ASSAY_TEST Inhibition of Bacterial Growth, detection method Resazurin, Fluorescence (ex560/em590), MEDIA CAMHB, plate type 384well, CORNING #3640, time 18 hr
[4] = tested on: Klebsiella pneumoniae; details: Concentration 20 uM; ASSAY_TEST Inhibition of Bacterial Growth; detection method Absorption (OD600); MEDIA CAMHB; plate type 384well; NBS; CORNING #3640; time 18 hr
[5] = tested on: Candida albicans; details: 20 µM
[6] = tested on: Cryptococcus neoformans; details: Concentration 20 uM; ASSAY_TEST Inhibition of Fungal Growth; detection method Resazurin; Absorption (OD600-OD570); plate type 384well; NBS; CORNING #3640

Structure (SMILES) | Inhibition [1] [%] | Inhibition [2] [%] | Inhibition [3] [%] | Inhibition [4] [%] | Inhibition [5] [%] | Inhibition [6] [%]
COc1cc(C(O)c2nc3ccccc3s2)cc(OC)c1OC (stereo not given) | 9.75 | -15.16 | 6.66 | 12.12 | 9.5 | -12.06
O=C(/C=C\c1ccc(O)c(O)c1)OC1C(O)CC(OC(=O)/C=C/c2ccc(O)c(O)c2)(C(=O)O)CC1O (stereo not given) | 21.21 | -10.3 | 9.77 | 14 | -2.85 | -1.87
c1ccc(CSc2nnc3c4ccccc4c4ccccc4c3n2)cc1 | -1.68 | 11.2 | 0.12 | 1.09 | 5.6 | -12.52
CS(=O)(=O)Nc1nc2ccccc2[nH]1 | 10.98 | 4.83 | -1.14 | 15.79 | 3.39 | -3.84
CC(C)(C)NC1=NCCNC(c2ccccc2)=C1.CS(=O)(=O)O | -3.88 | 8.25 | 7 | 11.55 | 1.18 | -14.32
c1ccc(Nc2cccc3c(Nc4ccccc4)cccc23)cc1 | -4.86 | -14.93 | 9.5 | 12.7 | -0.47 | -1.96
Cc1cc(NC(=O)Nc2cccc3ccccc23)no1 | -11.32 | -7.4 | 9.22 | -0.15 | 8.31 | -12.19
Cc1ccc2c(c1)C(=C(C#N)C#N)CCN2 | 5.58 | 12.47 | 3.17 | 22.07 | 3.21 | -7.98
O=[N+]([O-])/C=C/c1cc2ccccc2[nH]1 | 0.82 | -9.9 | 9.79 | 7.79 | 46.8 | -1.09
CCCCCn1cnc2c(S)nc(N)nc21 | 4.88 | -14.99 | 12.21 | 5.23 | 1.29 | -16.43
O=C(NC(=S)Nc1cccc(O)c1)c1ccco1 | 2.34 | -0.89 | 12.02 | -1.93 | 0.31 | -18.75
Cn1cnc([N+](=O)[O-])c1Sc1n[nH]c(N)n1 | 6.38 | 14.39 | -1 | 1.75 | -0.83 | -4.45
CCN(CC)CCNc1c(C)nc(C#N)c(N)[n+]1[O-] | 6.23 | -9.24 | 11.24 | 8.95 | 2.9 | -16.29
CCCSc1ncnc2[nH]ncc12 | 4.5 | -9.04 | 5.02 | 27.49 | 6.91 | -5.45
CC(=O)NCC(=O)O.CN(C)CCC1c2ccc(Cl)cc2CCc2cccnc21 (stereo not given) [CLOSIRAMINE ACETURATE] | 15.26 | -11.76 | 19.15 | 8.33 | -2.05 | -9.31
COC1C(=O)CCC2(CO2)C1(O)C1(C)OC1CC=C(C)C (stereo not given) | -15.99 | -18.89 | 14.59 | 5.17 | 9.99 | -9.09
Cc1ccc(NC(=O)Nc2c(Cl)cccc2Cl)cn1 | 20.25 | -2.44 | -14.35 | 6.22 | 3.4 | 18.5
CC(=O)OCCN1c2ccccc2Sc2cnccc21 | -12.23 | -1.85 | -8.04 | 5.46 | 1.65 | -8.61
c1ccc2cc(OCCOCCOc3ccc4ccccc4c3)ccc2c1 | 11.38 | 0.36 | 5.4 | 11.21 | 5.37 | -6.02
Cc1nc(S)nc(O)c1Cc1c(O)ccc2ccccc12 | -11.57 | -9.92 | 5.55 | 6.39 | 20.9 | -9.2
Nc1ccc(S(=O)(=O)NCC2CCCCO2)cc1 (stereo not given) | 11.97 | 6.11 | 1.65 | 16.22 | 0.19 | -11.32
Cc1cc(O)c(-c2cc(O)c(C)cc2O)cc1O | 5.49 | -9.17 | 6.61 | 0.01 | 5.95 | 17.06
O=C(Nc1ccc(NC(=O)c2ccncc2)cc1)c1ccncc1 | 23.04 | -1.2 | 8.24 | 15.75 | 1.6 | -0.9
S=C(SCc1cc(Cl)cc2c1OCOC2)N1CCSCC1 | 8.1 | -7.54 | 10.68 | 22.79 | 13.5 | 0.8
Cn1ncc2c(O)nc(N)nc21 | 6 | -7.72 | 12.24 | 14.42 | -0.53 | 20.28
